Measurements: PubChem BioAssay AID652017 (The Scripps Research Institute Molecular Screening Center, 2013)
In all, about 370,000 compounds went through this assay and about 3,800 (1%) were called active. The entries come from a sample that favours actives as a whole. Unmarked numbers belong to inactive results. Cut-off read from the data, not from the text of the source: active = activation above about 7.8%; inactive = the rest.

Assay: SMARCA2 (BRM) function activators, primary screen, cell-based, luminescence, high throughput (AID 652017);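 note: 0% = vehicle wells and 100% = reference activator wells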
Conditions: MG213 cells, MMTV-luciferase reporter, dexamethasone, overnight; at 9.1 µM; active compounds read high

Q: For `C=C1C(=O)[C@]23C[C@H]1CCC2[C@@]1(C)C(C[C@@H]3O)[C@](C)(C(=O)O)CC[C@@H]1O` (stereo partly specified), which activation is on record?
A: 28.1% (active)

Q: For `O=C(NCCS(=O)(=O)NCc1ccc(Cl)cc1)c1ccccc1`, which activation is on record?
A: -0.89%

Q: With `O=c1c2c(nc3n1CCCCC3)sc1c(O)cccc12` as the molecule, how does the activation read?
A: 10.3% (active)

Q: Which activation does the source give for `O=C(CSc1nc2ccccc2o1)N1CCN(c2ccc(Cl)cc2)CC1` here?
A: -2.94%

Q: For `COc1cccc2cc(/C(C)=N/NC(=O)c3ccco3)oc12`, which activation is on record?
A: 5.77%

Q: Which activation does the source give for `COc1ccc(C)cc1NC(=O)c1cc(-c2ccccc2)nc2c1cnn2C(C)C` here?
A: -4.75%

Q: Which activation does the source give for `CCc1c(C)nc2c(-c3ccccc3)c(C)nn2c1Nc1ccc(NC(C)=O)cc1` here?
A: -0.14%

Q: For `O=C(NCc1ccncc1)C(=O)NCc1ccco1`, which activation is on record?
A: -0.15%

Q: Which activation does the source give for `CCOC(=O)c1nnn2c1nc(N1CCN(c3ccccc3)CC1)c1ccccc12` here?
A: -2.86%

Q: With `COc1ccc(-c2cc(C(F)(F)F)nc(S(C)(=O)=O)n2)cc1OC` as the molecule, how does the activation read?
A: -11.1%

Q: Which activation does the source give for `CCN(CC)CCNC(=O)c1ccc(NC(=O)c2c(F)cccc2Cl)cc1` here?
A: -0.88%

Q: With `CCCCn1nnnc1C(c1cc2ccccc2o1)N(C)Cc1ccc(Cl)c(Cl)c1` (stereo unspecified) as the molecule, how does the activation read?
A: 8.8% (active)

Q: With `CCNC(=S)N1CCN(S(=O)(=O)c2ccc(Cl)s2)CC1` as the molecule, how does the activation read?
A: -1.32%

Q: With `CS(=O)(=O)c1ccc(C(=O)NNC(=O)c2cccs2)cc1` as the molecule, how does the activation read?
A: -1.1%

Q: Which activation does the source give for `COc1ccc(/C=C2\CC3(OC(C)=O)CCCN2C3)cc1` (stereo unspecified) here?
A: -1.45%

Q: Which activation does the source give for `CC1CCN(C(=O)c2ccc3c(=O)n4c(nc3c2)CCCCC4)CC1` here?
A: -1.07%

Q: With `O=C(NCC1COc2ccccc2O1)c1ccc(NC(=O)c2cc(F)ccc2F)cc1` (stereo unspecified) as the molecule, how does the activation read?
A: -5.67%

Q: Which activation does the source give for `FC(F)(F)c1cccc(-c2cc3ccccc3nc2N2CCCC2)c1` here?
A: 0.37%

Q: Which activation does the source give for `COc1ccc(-c2cc(C3CCN(c4ncccc4[N+](=O)[O-])CC3)[nH]n2)cc1` here?
A: -2.21%

Q: With `CCCC[C@H]1C2CC(OC(=O)NCc3ccccc3)C(C2)[C@H]2CCCCN21` (stereo partly specified) as the molecule, how does the activation read?
A: -0.93%

Q: For `COC(=O)Cc1c(C)c2ccc(OCC(=O)NCc3ccc4c(c3)OCO4)cc2oc1=O`, which activation is on record?
A: 2.31%

Q: With `COc1ccc(Cn2cccc(NC(=O)Nc3ccc(C#N)cc3)c2=O)cc1` as the molecule, how does the activation read?
A: -4.78%

Q: Which activation does the source give for `O=C(c1cccs1)C1C(c2ccc(Br)cc2)NC(=S)NC1(O)C(F)(F)F` (stereo unspecified) here?
A: 9.18% (active)

Q: Which activation does the source give for `Clc1ccc(Nc2ccc3ccccc3n2)cc1` here?
A: 5.05%

Q: Which activation does the source give for `Cn1cc(/C=C/C(=O)N2CCCC(C(=O)c3ccc(C(F)(F)F)cc3)C2)cn1` (stereo unspecified) here?
A: 9.62% (active)

Q: With `CC1C(=O)Nc2ccccc2N1C(=O)c1c(F)cccc1F` (stereo unspecified) as the molecule, how does the activation read?
A: 0.63%

Q: With `CC(=O)Nc1nc2ncccn2c1-c1ccc(C(F)(F)F)cc1` as the molecule, how does the activation read?
A: -1.69%

Q: With `COc1ccc(N2CCN(CCNS(=O)(=O)c3ccc(C(C)(C)C)cc3)CC2)cc1` as the molecule, how does the activation read?
A: 3.29%

Q: Which activation does the source give for `COC(=O)[C@@]12CCCCC=C1N(CCc1ccc(Cl)cc1)C(=O)[C@H]2CC(=O)NCc1ccc(OC)c(OC)c1` here?
A: -0.41%

Q: For `Cc1ccc(-n2cc3ccc([N+](=O)[O-])cc3n2)cc1`, which activation is on record?
A: 3.85%

Q: For `CN1C[C@]2(C=C3CCCCC3n3c(=O)n(-c4ccccc4)c(=O)n32)N=C1NC(=O)c1ccccc1` (stereo partly specified), which activation is on record?
A: -3.36%

Q: With `CSc1ccc(/C=C/C(=O)NC23CC4CC(CC(C4)C2)C3)cc1` as the molecule, how does the activation read?
A: 1.32%

Q: For `COC(=O)Cc1nnn2c1[C@H](C)[C@H](c1ccccc1Br)OCC2`, which activation is on record?
A: -2.14%

Q: For `COP(=O)(O)CNC(=O)OCc1ccccc1`, which activation is on record?
A: -0.59%

Q: Which activation does the source give for `Cc1noc(C)c1S(=O)(=O)N(C)C[C@H]1Oc2c(NC(=O)Nc3ccc4c(c3)OCO4)cccc2C(=O)N([C@H](C)CO)C[C@@H]1C` here?
A: 8.33% (active)

Q: With `CC(=O)Nc1cc(-c2ccc(N3CCN(C)CC3)cc2)cn2c(-c3cccc(C(=O)N(C)C)c3)cnc12` as the molecule, how does the activation read?
A: 5.35%

Q: Which activation does the source give for `CN(C)S(=O)(=O)c1cccc(C(=O)N/N=C\c2ccco2)c1` here?
A: -2.36%

Q: Which activation does the source give for `COc1ccc(C(=O)Nc2ccc3c(c2)OCO3)cc1OC` here?
A: 16.7% (active)

Q: Which activation does the source give for `COC(=O)C12C=C3CC(c4ccccc4)=C3C(=O)N1Cc1[nH]c3ccccc3c1C2` (stereo unspecified) here?
A: -3.71%

Q: Which activation does the source give for `COc1cccc(CSc2nnc(-c3cccnc3)n2Cc2ccccc2)c1` here?
A: -3.94%

Q: Which activation does the source give for `Cc1c(NC(=O)CSc2cccc3cccnc23)c(=O)n(-c2ccccc2)n1C` here?
A: 8.2% (active)

Q: With `CCCCOCCCNC(=O)C[C@H]1C[C@@]2(C(=O)OC)C(=C[C@H](COCc3ccccc3)O[C@@H]2C)N(Cc2cccc3ccccc23)C1=O` as the molecule, how does the activation read?
A: -2.77%

Q: For `Cn1c(-c2ccc(C(F)(F)F)cc2)cc2onc(-c3ccccc3)c2c1=O`, which activation is on record?
A: 5.26%

Q: With `CC(C)CNS(=O)(=O)CC1NCCc2ccccc21` (stereo unspecified) as the molecule, how does the activation read?
A: -3.17%

Q: With `CC(=O)Oc1ccc(-c2cccc(C(=O)N3CCCCC3)c2)cc1` as the molecule, how does the activation read?
A: 1.59%

Q: Which activation does the source give for `CCOC(=O)[C@]12CCCC=C1N(CCCOC)C(=O)[C@@H]2CC(=O)N1CCOCC1` here?
A: -2.55%

Q: With `O=C(CSc1nnc(COc2ccccc2)n1Cc1ccco1)c1ccc2ccccc2c1` as the molecule, how does the activation read?
A: -6.31%

Q: With `O=S1(=O)c2ccc(Br)cc2OC[C@H](Cc2ccccc2)N1Cc1cn(Cc2ccccc2)nn1` as the molecule, how does the activation read?
A: -4.73%

Q: Which activation does the source give for `Cc1nn(Cc2ccc(Cl)c(Cl)c2)c(C)c1NC(=O)c1cc(C2CC2)on1` here?
A: -4.98%

Q: Which activation does the source give for `Cc1ccc(-n2c(SCC(=O)Nc3cccc4ccccc34)nnc2-c2ccccn2)cc1` here?
A: -2.65%

Q: For `CCCc1cc(=O)oc2c(C)c(OC(C)C(=O)NCC(O)c3ccccc3)ccc12` (stereo unspecified), which activation is on record?
A: -0.91%

Q: Which activation does the source give for `CCC(=O)Nc1ccc2nn(-c3ccc(F)cc3)nc2c1` here?
A: 9.02% (active)

Q: For `COc1ccc(C2CC=C(C(=O)O)C(c3ccccc3F)N2S(=O)(=O)c2ccc(C)cc2)cc1OC` (stereo unspecified), which activation is on record?
A: 0.02%

Q: Which activation does the source give for `C=CCN1[C@H](CC(C)C)COc2cccc(N3CCCC3)c2S1(=O)=O` here?
A: -1.47%

Q: Which activation does the source give for `O=C(c1c[nH]c2ccccc12)N1CCC(Oc2cccnc2)CC1` here?
A: 3.83%

Q: Which activation does the source give for `CC1(C(=O)NCc2ccccc2)CSCC(=O)N1CCCN1CCOCC1` (stereo unspecified) here?
A: -6.77%

Q: Which activation does the source give for `Cc1ccc(-c2c(C)n([O-])c3c([n+]2=O)CCC3)cc1` here?
A: 14.5% (active)

Q: Which activation does the source give for `Cc1ccc(C(=O)CSc2ccccc2C(=O)O)cc1` here?
A: 9.24% (active)

Q: For `Cc1ncn2cc(-c3ccc(Cl)cc3Cl)[nH]c(=O)c12`, which activation is on record?
A: 5.25%

Q: With `CCOC(=O)c1cnc2ccc(F)cc2c1Nc1ccc2c(c1)OCCO2` as the molecule, how does the activation read?
A: -4.81%

Q: With `CC(OC(=O)CNC(=O)c1ccco1)C(=O)Nc1ccc(Cl)cn1` (stereo unspecified) as the molecule, how does the activation read?
A: -2.28%

Q: For `CC(=O)Nc1ccc(Nc2nc3c(S(=O)(=O)c4ccc(C)c(C)c4)nnn3c3ccccc23)cc1`, which activation is on record?
A: 0.7%

Q: For `COc1ccc(C#CCNCc2ccc(OC)cc2OC)cc1`, which activation is on record?
A: -1.96%

Q: For `Cc1cc(=O)[nH]c(Nc2cccc(Br)c2)n1`, which activation is on record?
A: -1.71%

Q: With `O=S1(=O)C[C@@H](N2CCN(CCO)CC2)[C@H](COCc2ccccc2)N1` as the molecule, how does the activation read?
A: -4.94%

Q: For `CCCOc1ccc(-c2nc(N)n[nH]2)cc1`, which activation is on record?
A: 8.06% (active)

Q: For `COc1ccc(C(=O)OCCN(C)C2CN(Cc3cn(Cc4cccc(C)c4)nn3)S(=O)(=O)C2)cc1OC` (stereo unspecified), which activation is on record?
A: -0.46%

Q: With `Cc1ccccc1C#CC1=CC(=O)CC(C)(C)C1` as the molecule, how does the activation read?
A: 9.9% (active)

Q: With `CC(=O)Nc1cccc(-c2cc(NC(C)=O)c3ncc(-c4ccccc4)n3c2)c1` as the molecule, how does the activation read?
A: -12.2%

Q: With `Cc1c(C(=O)NCCCc2ccccc2)cccc1[N+](=O)[O-]` as the molecule, how does the activation read?
A: 8.08% (active)

Q: With `COCC1CCN(C(=O)C2CCC(=O)N(CC3CCCCC3)C2)CC1` (stereo unspecified) as the molecule, how does the activation read?
A: -3.22%

Q: With `COc1ccnc(C(=O)N2CCC(Oc3cccnc3)CC2)c1` as the molecule, how does the activation read?
A: 3.85%

Q: With `CCCCn1nnnc1C(c1ccccc1)N1CCN(c2ccccc2OC)CC1` (stereo unspecified) as the molecule, how does the activation read?
A: -1.13%

Q: With `Clc1ccc(-n2c(SC/C=C/c3ccccc3)nnc2-c2ccco2)cc1` as the molecule, how does the activation read?
A: -3.27%

Q: Which activation does the source give for `Cc1ccc(-c2c[n+](=O)c3c(n2[O-])CCC3)cc1` here?
A: -3.37%

Q: Which activation does the source give for `COc1ccc(CCNC(=O)CN(c2ccccc2)S(C)(=O)=O)cc1` here?
A: -1.26%

Q: With `CC(C)n1c(NCc2c[nH]c3ccccc23)nc2ccccc21` as the molecule, how does the activation read?
A: -2.21%

Q: For `O=C(CSc1n[nH]c(-c2cccnc2)n1)Nc1ccnc2ccccc12`, which activation is on record?
A: -1.59%

Q: With `O=C(NC1=NCCS1)c1ccc(Cl)s1` as the molecule, how does the activation read?
A: 3.86%

Q: For `Cc1ccc(C)c(NC2=NCC(=O)N2c2ccc3c(c2)OCCO3)c1`, which activation is on record?
A: 2.74%

Q: With `COC(=O)c1cccc(Cn2ccc3ccc(-c4ccc5ccn(C(=O)c6ccccc6C)c5c4)cc32)c1` as the molecule, how does the activation read?
A: -2.21%

Q: For `CCOC(=O)[C@]12CCCCC/C=C\1N(Cc1ccc(OC)cc1)C(=O)[C@H]2CC(=O)N1CCOCC1`, which activation is on record?
A: -3.81%

Q: With `CCc1cc2c(=O)c(-c3ccon3)c(N)oc2cc1OC` as the molecule, how does the activation read?
A: 8.66% (active)

Q: Which activation does the source give for `COc1cccc(-c2nc3cc(C)ccc3o2)c1` here?
A: 7.97% (active)

Q: Which activation does the source give for `CCN(CC)CCNC(=O)Cn1cnc2sc(C)c(S(=O)(=O)N3CCOCC3)c2c1=O` here?
A: -6.85%

Q: For `CCCC(=O)N1c2ccc(-c3csc(N)n3)cc2CC1C` (stereo unspecified), which activation is on record?
A: 13.2% (active)

Q: For `Cc1nc(N=C(N)N)nc2c(C)cccc12`, which activation is on record?
A: 18.7% (active)

Q: With `O=C(CSc1nc2ccccc2[nH]1)c1cccs1` as the molecule, how does the activation read?
A: 8.32% (active)

Q: For `O=C(CSc1ncnc2c1nnn2Cc1ccc(F)cc1)NC1CCCC1`, which activation is on record?
A: -2.99%

Q: With `Cc1ccc(OCCCCc2c(C)n[nH]c2C)cc1` as the molecule, how does the activation read?
A: -4.25%

Q: Which activation does the source give for `COc1ccccc1C(=O)N1CCNC(=O)C1CC(=O)Nc1ccc(Cl)cc1` (stereo unspecified) here?
A: -0.22%
